Some test systems named below: NCI-H23 lung; NCI-H226 lung; NCI-H322M lung; NCI-H460 lung; HOP-92 NSCLC; A549/ATCC NSCLC; 786-0 renal; COLO 205 colon; DU-145 prostate; K-562 leukemia; MALME-3M melanoma; MDA-MB-231 breast; RXF 393 renal; SF-268 CNS; SF-295 CNS; SF-539 CNS; UACC-257 melanoma; M14 melanoma; NCI-H522 lung.
Holding throughout (assay): NCI-60 one-dose screen, 48 h (100 = growth as untreated, 0 = no growth, -100 = all killed)
Settings in all cases: 10 µM

The panel holds about 83,000 compounds, 20% with a hit somewhere; the sample as a whole holds those more often.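 48-hour exposure, single concentration, 96-well plates; percent growth endpoint where 0 means no net growth. Active: below 10.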 Values without a mark were called inactive. Active and inactive are the calls of the source.

Consider `COc1ccccc1[C@H]1C(C(=O)c2ccc(O)cc2)C2(N[C@@H]1c1ccccc1)C(=O)Nc1ccc(Br)cc12` (some centres undefined), for which the growth in the assay on NCI-H23 lung is 33.8%; in the assay on NCI-H226 lung, 48.1%; with NCI-H322M lung, 55.3%; with NCI-H460 lung, 20.2%; in the assay on HOP-92 NSCLC, 51.8%; with A549/ATCC NSCLC, 32.6%. Further, the growth with 786-0 renal was 26.9%; with COLO 205 colon, -5.4% (active); with DU-145 prostate, 56%; in the assay on K-562 leukemia it was 23.1%; in the assay on MALME-3M melanoma it was 66.3%; in the assay on MDA-MB-231 breast, 32.9%. Further, the growth was 13.5% in the assay on RXF 393 renal; 53.1% in the assay with SF-268 CNS; 27.9% in the assay on SF-295 CNS; 51.8% in the assay on SF-539 CNS; 56.1% in the assay on UACC-257 melanoma; 51.6% with M14 melanoma.

Turning to `CC(=O)c1ccc(Nc2nc(SC(C)C)nc(-c3ccccc3)c2C#N)cc1`, the growth was 22.4% in the assay on NCI-H23 lung; -25.1% (active) in the assay on NCI-H226 lung; 24.2% in the assay with NCI-H322M lung; 20.2% in the assay on NCI-H460 lung; -15.8% (active) in the assay on HOP-92 NSCLC; 64.6% in the assay on NCI-H522 lung. Also, the growth in the assay with A549/ATCC NSCLC is 57.3%; in the assay on 786-0 renal, -56.6% (active); with COLO 205 colon, 74.7%; with DU-145 prostate it was 43.8%; in the assay on K-562 leukemia, 43%; with MALME-3M melanoma, 8.39% (active). In addition, the growth was -0.399% (active) with MDA-MB-231 breast; 41.1% with SF-268 CNS; -40.7% (active) with SF-295 CNS; -17.4% (active) in the assay on SF-539 CNS; 96.1% in the assay with UACC-257 melanoma; 73.8% in the assay on M14 melanoma.

On to `O=c1nc(-c2ccccc2)cc(-c2cc3ccccc3nc2Cl)[nH]1`, for which the growth in the assay on NCI-H23 lung was 33.6%; with NCI-H226 lung it was 35.6%; with NCI-H322M lung, 64.4%; with NCI-H460 lung it was 2.46% (active); with HOP-92 NSCLC it was 41.8%; with NCI-H522 lung, 51.2%. In addition, the growth in the assay with A549/ATCC NSCLC is 68.9%; in the assay on 786-0 renal it was -19.8% (active); in the assay with COLO 205 colon, 45%; with DU-145 prostate, 38.4%; in the assay with K-562 leukemia, -11.9% (active); with MALME-3M melanoma it was 54.9%. Besides, the growth was -16.1% (active) with RXF 393 renal; 38.2% with SF-268 CNS; 42.2% with SF-295 CNS; -47.4% (active) with SF-539 CNS; 91.2% in the assay with UACC-257 melanoma; 38.6% in the assay with M14 melanoma.

Take `Cc1ccc(-c2nc(Nc3ccccc3C(=O)O)c3ccccc3n2)cc1`: the growth in the assay on NCI-H23 lung was -4.11% (active); in the assay on NCI-H226 lung, 15.3%; with NCI-H322M lung, 33.8%; in the assay with NCI-H460 lung it was -9.44% (active); with HOP-92 NSCLC, -19.5% (active); in the assay on NCI-H522 lung, 33.2%. Besides, the growth in the assay on A549/ATCC NSCLC is 30.5%; in the assay with 786-0 renal, 18.7%; with COLO 205 colon it was 80.9%; with DU-145 prostate it was 19.4%; with K-562 leukemia, 17.6%; with MALME-3M melanoma, 19.6%. In addition, the growth in the assay with MDA-MB-231 breast was 35.4%; in the assay with SF-268 CNS it was 11.2%; with SF-295 CNS, 5.81% (active); in the assay on SF-539 CNS, 21.3%; in the assay with UACC-257 melanoma, 28.6%; in the assay with M14 melanoma it was 12.6%.

As to `COc1cc2c(cc1OC)/C(=C\c1sc(Nc3ccc(O)cc3)nc1O)C(C(=O)O)=N2`, the growth with NCI-H23 lung is 47%; with NCI-H226 lung, 63.7%; with NCI-H322M lung, 53.8%; with HOP-92 NSCLC, 36.4%; with NCI-H522 lung, -18.3% (active); with A549/ATCC NSCLC, 56.4%. The growth with 786-0 renal is 29.1%; with COLO 205 colon, -30.7% (active); in the assay with DU-145 prostate, 6.39% (active); in the assay with K-562 leukemia, 11.2%; with MALME-3M melanoma, 12.8%; in the assay on MDA-MB-231 breast, 29.8%. Further, the growth is 25% in the assay on RXF 393 renal; 54.2% in the assay with SF-268 CNS; 11.9% in the assay on SF-295 CNS; -20.2% (active) in the assay on SF-539 CNS; 48.8% with UACC-257 melanoma; 4.93% (active) with M14 melanoma.

`O=c1[nH]c2ccc(Cl)cc2cc1CSc1ccc(Nc2nccc(-c3ccc(Cl)cc3)n2)cc1`: the growth in the assay on NCI-H23 lung is 62.1%; with NCI-H226 lung, 66%; with NCI-H322M lung, 90.8%; in the assay on NCI-H460 lung it was -27.6% (active); in the assay with NCI-H522 lung it was 33.3%; in the assay with A549/ATCC NSCLC it was -41.8% (active). In addition, the growth in the assay on 786-0 renal is 75.2%; with COLO 205 colon, 4.59% (active); in the assay with DU-145 prostate, 4.82% (active); with K-562 leukemia, 59.3%; in the assay on MALME-3M melanoma it was 57.5%; in the assay with MDA-MB-231 breast it was 47%. The growth with SF-268 CNS is 58.5%; in the assay on SF-295 CNS, 105%; in the assay with SF-539 CNS, 45.7%; in the assay with UACC-257 melanoma it was 96.9%; with M14 melanoma, 84.4%.

For `CO[C@H]1CSS[C@@H]1Cn1nc(-c2ccc(Oc3ccccc3)cc2)c2c(N)ncnc21`, the growth in the assay on NCI-H23 lung was 40.4%; in the assay with NCI-H226 lung it was 16.6%; with NCI-H322M lung, 53.4%; in the assay with NCI-H460 lung, 21.1%; in the assay on HOP-92 NSCLC it was 20.5%; in the assay on NCI-H522 lung, -13% (active). Also, the growth was 22.1% with A549/ATCC NSCLC; 45% in the assay with 786-0 renal; 38.3% with DU-145 prostate; 7.28% (active) with K-562 leukemia; -38.2% (active) in the assay with MALME-3M melanoma; 9.69% (active) with MDA-MB-231 breast. Besides, the growth in the assay with RXF 393 renal is 18.6%; with SF-268 CNS, 32.4%; in the assay with SF-295 CNS, 35.4%; in the assay with SF-539 CNS it was 36.1%; with UACC-257 melanoma it was -3.47% (active); in the assay on M14 melanoma, -93% (active).

As for `COc1cc(OC(F)(F)F)ccc1C(=O)Nc1sc2c(c1C#N)CCC(=O)C2`, the growth with NCI-H23 lung was 54.5%; with NCI-H226 lung it was 87.9%; in the assay on NCI-H322M lung, 97.9%; in the assay on NCI-H460 lung it was 100%; with HOP-92 NSCLC it was 95.2%; in the assay with NCI-H522 lung it was -36.3% (active). Also, the growth with A549/ATCC NSCLC is 93.5%; with 786-0 renal, 97.5%; with COLO 205 colon it was 97.8%; in the assay on DU-145 prostate it was 103%; in the assay on K-562 leukemia, 11%; with MALME-3M melanoma, 85%. Moreover, the growth in the assay with MDA-MB-231 breast was 66.7%; with RXF 393 renal it was 22.8%; with SF-268 CNS it was 96.6%; in the assay on SF-295 CNS, 60.7%; in the assay with SF-539 CNS it was 8.76% (active); in the assay on UACC-257 melanoma, 98%. Besides, in the assay on M14 melanoma, the growth is 64.4%.

For the origin of these results see PubChem BioAssay (NCI).
